Most compounds without a hit are left out; they make up all but 3.3% or so of the library.
RE007 growth inh: qHTS Assay for Inhibitors of the HIV-1 protein Vpr; Potency, µM (top dose mostly 92.2 µM), without a hit: at the highest dose activity change, negative = less growth, hits mostly inhibitors; S. pombe RE007 Vpr strain, BacTiter-Glo ATP luminescence, 24 h; 0.21% of 360,000 active; AID 651644, 2012; active = well fitted falling curve with a large enough effect; inconclusive = small, poorly fitted or top-dose-only effect; inactive = no such curve, though single readings can be large or run the other way; note: % is set by controls: 0 for no effect and ±100 for the full control effect; nearly all actives have a fitted effect of over 50% in size
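Fission yeast strain RE007, carrying one chromosomally integrated HIV-1 vpr copy, was seeded at OD 0.01 in PMG+AL medium with 23 nL pinned compound. After 24 h at 30 °C and 99% humidity, viability was read by BacTiter-Glo luminescence.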
SARS PLpro yeast: qHTS of Yeast-based Assay for SARS-CoV PLP | S. cerevisiae expressing SARS-CoV PLpro, growth rescue | Potency, µM (top dose mostly 32.9 µM), inactives show top-dose activity, positive = growth rescue, most hits filed as activators | 0.19% of 330,000 active; calls by dose curve; note: 0% is about no effect; nearly all actives have a fitted effect of over 55% in size
AmpC inh no detg: qHTS Inhibitors of AmpC Beta-Lactamase (assay without detergent); AmpC nitrocefin hydrolysis, absorbance 480 nm, 0.0001% Triton; Potency, µM (highest dose often 57.1 µM), inactives show at the highest dose activity change, negative = inhibition, actives largely listed as inhibitors; 0.52% of 330,000 active; P00811;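 note: plate controls were no compound for no effect and no enzyme for full effect; nearly all actives have a fitted effect of over 20% in size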
Target sequence (P00811 whole entry, looked up): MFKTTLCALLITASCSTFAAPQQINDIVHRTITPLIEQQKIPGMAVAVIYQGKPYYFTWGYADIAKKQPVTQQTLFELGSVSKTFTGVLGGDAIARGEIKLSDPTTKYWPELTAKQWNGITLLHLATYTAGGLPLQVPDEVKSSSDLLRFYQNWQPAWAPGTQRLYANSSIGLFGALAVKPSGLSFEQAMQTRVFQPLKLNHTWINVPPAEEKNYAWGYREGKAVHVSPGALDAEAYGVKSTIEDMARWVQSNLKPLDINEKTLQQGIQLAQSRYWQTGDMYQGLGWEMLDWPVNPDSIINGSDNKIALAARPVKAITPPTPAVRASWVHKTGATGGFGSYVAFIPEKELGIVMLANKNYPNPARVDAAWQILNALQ
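AmpC (5.3 nM in the dispensed reagent) in 20 mM phosphate pH 7.0 with 0.01% (detergent screen) or 0.0001% Triton X-100 was preincubated with compounds for 15 min at room temperature. Nitrocefin was then added from an 800 uM solution, and hydrolysis was followed at 480 nm.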
Tb PYK inh: qHTS of Trypanosoma Brucei Inhibitors; pyruvate kinase (Trypanosoma brucei), Q57TT1; 0.12% of 410,000 active; Potency, µM (titrated, usually from 76.8 µM), inactives show at the highest dose activity, negative = inhibition, actives largely listed as inhibitors; AID 624173, 2012; TbPYK enzyme, Kinase-Glo Plus ATP luminescence, 45 min; note: % is set by controls: 0 for no effect and ±100 for the full control effect; nearly all actives have a fitted effect of over 50% in size
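Quantitative HTS: titrated library compounds versus trypanosomal pyruvate kinase in TEA buffer (pH 7.2) containing KCl, MgCl2, BSA and Tween-20. Reactions were initiated with ADP, 130 uM final. Kinase-Glo Plus luminescence was read after 45 min at RT.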
Sm TGR inh: qHTS Assay for the Inhibitors of Schistosoma Mansoni Peroxiredoxins | purified TGR, DTNB reduction, TNB absorbance 405 nm | 3% of 360,000 active | Schistosoma mansoni thioredoxin glutathione reductase (TGR), Q962Y6 | Potency, µM (titrated, usually from 114 µM), for the others: at the highest dose activity change, negative = inhibition, usual class: inhibitors | AID 485364, 2010; note: % is set by controls: 0 for no effect and ±100 for the full control effect; nearly all actives have a fitted effect of over 60% in size
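First, TGR (20 nM dispensed) and NADPH were mixed with compound. Second, a 15 min room-temperature incubation followed. Third, further NADPH and then DTNB were added to start the reaction. Finally, TNB absorbance was monitored kinetically.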
AmpC detergent: qHTS Inhibitors of AmpC Beta-Lactamase (assay with detergent); P00811; AmpC hydrolysis of nitrocefin, absorbance 480 nm, 0.01% Triton; Potency, µM (top dose mostly 114 µM), for the others: top-dose activity change, negative = inhibition, hits mostly inhibitors; 0.041% of 370,000 active; AID 485294, 2010;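 note: 0% = no-compound wells and -100% = no-enzyme wells; nearly all actives have a fitted effect of over 25% in size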
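AmpC (5.3 nM in the dispensed reagent) in 20 mM phosphate pH 7.0 with 0.01% (detergent screen) or 0.0001% Triton X-100 was preincubated with compounds for 15 min at room temperature. Nitrocefin was then added from an 800 uM solution, and hydrolysis was followed at 480 nm.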
* hit, by the source's call; ? = inconclusive; / = no result shown; [ ] = another dose, or the depositor's remark. Unless noted, calls come from the whole dose curve; as a rule, active = well fitted curve in the direction sought with a large enough effect; inconclusive = small, poorly fitted or top-dose-only effect, or another doubt; inactive = no such curve, though single readings can be large; an effect the other way counts as inactive or inconclusive. Potency is the fitted concentration of half-maximal effect.

SMILES | RE007 growth inh | SARS PLpro yeast | AmpC inh no detg | Tb PYK inh | Sm TGR inh | AmpC detergent
CCCCn1c(-c2cccnc2)n[nH]c1=S | -4% | 5% | -13% | ? | -8% | -4%
CC(C)c1ccc(N2C(=O)CC(Sc3nc4ccccc4o3)C2=O)cc1 (stereo not given) | -18% | -26% | -38% | -4% | ? | -5%
COC(=O)c1ccccc1NC(=O)N1CSC[C@H]1C(=O)OC | 0% | 2% | 2% | -4% | 28µM* | -3%
CCOC(=O)C(=Cc1ccc(F)cc1)C(=O)OCC | / | -7% | -10% | / | 16µM* | -7%
Cc1ccc(-c2nn(CC(=O)NC3CCCC3)c3c2cnc2ccc(F)cc23)cc1C | / | / | / | 0% | 2% | 17%
CC(/C=N/NC(=O)Cc1cccn1C)=C\c1ccco1 | -1% | 18% | ? | -17% | 25µM* | -1%
COc1cc2nc(NC(=O)c3ccc(S(=O)(=O)N4CCCC4)cc3)sc2cc1OC | / | / | / | 3% | 7% | 7%
C/C(=N\NC(=S)NCc1ccccc1)c1ccc2ccccc2c1 | -4% | 25% | 25µM* | 4% | -3% | -1%
CCC(C)(C)n1nnnc1C(c1ccc2ncccc2c1)N1CCN(c2ccc(O)cc2)CC1 (stereo not given) | 5% | 0% | 17% | -22% | 50µM* | 5%
CC(=O)c1ccc(N/N=C2/CCCNC2=O)cc1 | 4% | 0% | -18% | -2% | -3% | -2%
O=C(Nc1ccc(Br)c(Cl)c1)C1CC1 | ? | -20% | 2.2µM* | -3% | 6% | 1%
O=C(O)CCc1ccc(-c2ccc(Br)cc2)n1-c1ccccc1O | / | / | / | 1% | -18% | 23%
COc1ccc(N2Cc3ccc(C(=O)N/N=C\c4ccc(O)cc4O)cc3C2)cc1 | / | ? | -47% | / | 28µM* | -2%
CCCOc1ccc(C(=O)NNC(=S)NC(=O)c2cc(-c3ccccc3)nc3ccccc23)cc1 | 22% | 0% | 4.5µM* | -13% | 9% | -13%
CCOCCCNC(=O)C(c1ccc(Cl)cc1)N(Cc1ccc2c(c1)OCO2)C(=O)c1ccc(NC(C)=O)cc1 (stereo not given) | / | / | / | 0% | 25% | 7%
CNc1oc(-c2cccs2)nc1S(=O)(=O)c1ccccc1 | -5% | 1% | -11% | 4% | -18% | 0%
CC(C)c1cnc2c(c1SCc1ccc([N+](=O)[O-])cc1)c(=O)n(C)c(=O)n2C | / | / | / | 10µM* | 20% | 5%
CC1=CC2/C=C(\C)CCC(O)C(O)/C=C/C(=O)C23C(=O)NC(CC(C)C)C3C1C (stereo not given) | 7% | 0% | 126% | ? | 4µM* | 6%
CC(C)N(C1=N/C(=C\c2ccco2)C(=O)N1c1ccccc1)C(C)C | -8% | -1% | -9% | -7% | 40µM* | -8%
CCOc1ccc(C2Nc3cccc4cccc(c34)N2)cc1OC | -13% | -14% | -34% | -5% | 25µM* | -10%
CCCCOC(=O)c1[nH]c2c(c1C)C(=O)CC(c1cc(OC)c(OC)c(OC)c1)C2 (stereo not given) | 10% | 3% | 32µM* | -1% | 3% | ?
C=C(C)Cn1c(=O)c2c(nc3n2CCN3c2ccc(CC)cc2)n(C)c1=O | / | / | / | -1% | 10% | 12%
S=C(NCc1ccco1)Nc1ccc(Br)cc1Cl | 2% | 1% | -38% | -1% | ? | 0%
CN1C[C@H](CO)C=C2c3cccc4[nH]cc(c34)C[C@H]21 | -10% | 0% | 6% | -4% | 11µM* | 4%
Cc1ccc(-c2cc(C(=O)Nc3ccccc3C(N)=O)c3ccccc3n2)o1 | 11% | / | / | -30% | / | /
SMILES | RE007 growth inh | SARS PLpro yeast | AmpC inh no detg | Tb PYK inh | Sm TGR inh | AmpC detergent
CC(C)c1ccc(N2C(=O)CC(Sc3ncn[nH]3)C2=O)cc1 (stereo not given) | 56µM* | -35% | -21% | -18% | 0.56µM* | -10%
COc1cc(/C=C/C(=O)Nc2ccc(OC)c(S(=O)(=O)N3CCOCC3)c2)ccc1OC(F)F | 14% | 2% | 127% | 3% | / | /
CC(C)(C)c1ccc(C(=O)Nc2ccc(C=C(C#N)C#N)cc2)cc1 | -26% | -41% | -28% | -15% | 3.2µM* | -4%
COc1ccc(NC(=O)CSc2nc(-c3ccccc3)cc(-c3cc(OC)c(OC)c(OC)c3)c2C#N)c(OC)c1 | / | / | / | 1% | -1% | -3%
Cc1cccc(NC(=O)CN(C)S(=O)(=O)c2ccc3c(c2)c(=O)n(C)c(=O)n3C)c1C | / | / | / | 4% | ? | 11%
O=C(O)c1cccc(NC(=O)c2ccccc2)c1 | 14% | / | / | -2% | / | /
COC(=O)C1C2C=CC3(CN(Cc4ccco4)C(=O)C13)O2 (stereo not given) | 10% | 6% | 10% | -5% | 28µM* | 1%
O=C(CCCN1C(=O)/C(=C\c2ccco2)SC1=S)Nc1ccc(O)cc1C(=O)O | -5% | 5% | -54% | -16% | 10µM* | ?
CCOC(=O)C(=O)Nc1ccc(F)cc1 | 1% | 5% | -4% | -2% | -9% | -5%
CCn1c(=O)c2cc(C(=O)N3CCN(C)CC3)sc2c2ccccc21 | 5% | -6% | 0.63µM* | -2% | 5% | -5%
O=C(N=Nc1c(O)[nH]c2ccccc12)c1cc(NS(=O)(=O)c2cccs2)cc(NS(=O)(=O)c2cccs2)c1 | 9% | -3% | 16µM* | -28% | 11% | 3%
CCCCCn1c(=O)c2ccccc2n2c(CCl)nnc12 | 8% | -3% | -2% | 5% | 14µM* | 1%
C/C(=N\OCc1nc2ccccc2c(=O)n1/N=C/c1cc([N+](=O)[O-])ccc1O)c1ccccc1 | 7% | ? | -60% | -1% | 35µM* | -2%
O=C(/C=C/c1ccccc1)c1cc(Br)ccc(=O)c1O | -22% | 22µM* | -48% | ? | 3.2µM* | ?
COc1ccc(C2=NO[C@@H]3C(=O)N(c4ccc5c(c4)OCCO5)C(=O)[C@H]23)cc1OC | 4% | -2% | -17% | 2% | 45µM* | ?
COc1ccc(Nc2ncnc3c2cnn3-c2ccc(C)cc2C)cc1 | / | / | / | -3% | 8% | 8%
